D2 antagonist: HTS Assay for Allosteric Antagonists of the Human D2 Dopamine Receptor: Primary Screen for Antagonists | AID 485344, 2010 | HEK293 TREx D2 cells, calcium flux, dopamine EC80 | inhibition, % at 10 µM | D(2) dopamine receptor (Homo sapiens), P14416 | 340,000 compounds, 2% hits; in the data active = inhibition above about 30%; inactive = below that, where a call was filed; note: 0% is about no effect
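Cells plated overnight at 30 C with tetracycline; no-wash calcium dye, 30–90 min RT; 10 s baseline; compound pinned; 180 s read; EC80 dopamine added; another 180 s read.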
D2 ag-1: Beta-Arrestin HTS for Positive Allosteric Modulators of the Human D2 Dopamine Receptor: Agonists; D(2) dopamine receptor (Homo sapiens), P14416; DiscoveRx PathHunter D2 beta-arrestin, luminescence, 90 min; 100% = 57 uM dopamine signal; activation, % (no concentration beside the values); 360,000 compounds, 0.084% hits; AID 624465, 2012; in the data active = activation above about 40%; inconclusive = between about 15% and that limit
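Agonist mode: compounds alone added to overnight-plated D2 PathHunter cells for 90 min at 37 C, with 57 uM final dopamine (EC100) defining full response. Beta-arrestin recruitment detected by chemiluminescent reagent, read after 1 h at ambient temperature.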
D2 PAM-1: Beta-Arrestin HTS for Positive Allosteric Modulators of the Human D2 Dopamine Receptor: Potentiators. DiscoveRx D2 beta-arrestin cells, luminescence, 90 min; 100% = 57 uM dopamine signal. potentiation, % (test concentration not listed). 360,000 compounds, 0.23% hits. AID 624464, 2012; in the data active = potentiation above about 50%; inconclusive = mostly about 30% to 49%
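PathHunter beta-arrestin assay in DiscoveRx D2 cells. Compounds were added with an EC20 of dopamine (50 nM final) for 90 min at 37 deg C. Luminescence was read 1 h after detection reagent, with 57 uM dopamine as the EC100 control.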
D2 ag-2: HTS Assay for Allosteric Agonists of the Human D2 Dopamine Receptor: Primary Screen for Agonists | 340,000 compounds, 0.53% hits | activation, % at 2 µM | HEK293 T-REx D2 cells, calcium flux agonist mode;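 active = activation over 3 SD above normal in the single-dose calcium agonist read, cut at about 30% in these data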; note: 0% is about no effect
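In this primary screen, compounds producing a positive calcium signal within 180 s of addition to tetracycline-induced, force-coupled HEK293 Trex D2 cells are flagged; cells are dye-loaded with a no-wash calcium kit beforehand.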
D2 PAM-2: HTS Assay for Positive Allosteric Modulators of the Human D2 Dopamine Receptor: Primary Screen for Potentiators; 340,000 compounds, 0.34% hits; D(2) dopamine receptor (Homo sapiens), P14416; potentiation, % at 10 µM; AID 485347, 2010; HEK293 T-REx D2, calcium flux, EC20 dopamine potentiation;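 active = potentiation over 3 SD above the plate norm, cut at about 30% in these data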; note: 0% is about no effect
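Potentiation of an EC20 dopamine calcium response measured kinetically over 180 s, after a preceding 180 s compound-only read flagging agonists. Cells: inducible Hek293 Trex D2 line, 4000/well, cultured overnight at 30 C before dye loading.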
D3 arrestin ag: qHTS of D3 Dopamine Receptor Agonist: D3 Dopamine Receptor B-arrestin Agonist Confirmatory Assay; shares compounds with D2 ag-2; DiscoveRx D3 beta-arrestin cells, luminescence, 90 min; Potency, µM (doses to about 76.9 µM), without a hit: at the top dose activation, hits mostly activators; 2,300 compounds, 4% hits; AID 720506, 2013;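 note: potency is the fitted concentration of half-maximal effect; 100% = dopamine control response; nearly all actives have a fitted effect of over 70% in size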
Target sequence (P35462 whole entry, looked up): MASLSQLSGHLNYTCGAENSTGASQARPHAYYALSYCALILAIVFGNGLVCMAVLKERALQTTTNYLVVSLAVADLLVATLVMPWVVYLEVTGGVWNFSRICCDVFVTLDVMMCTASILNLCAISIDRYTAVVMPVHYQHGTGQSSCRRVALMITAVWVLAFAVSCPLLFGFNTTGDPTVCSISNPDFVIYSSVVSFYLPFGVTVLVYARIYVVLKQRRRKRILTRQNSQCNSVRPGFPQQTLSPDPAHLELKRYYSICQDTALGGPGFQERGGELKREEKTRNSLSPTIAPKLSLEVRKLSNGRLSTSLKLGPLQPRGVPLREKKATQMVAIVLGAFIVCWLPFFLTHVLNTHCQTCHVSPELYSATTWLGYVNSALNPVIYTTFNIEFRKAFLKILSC
D2 ag-3: qHTS of D3 Dopamine Receptor Agonist: D2 Dopamine Receptor B-arrestin Agonist Counterscreen; Potency, µM (series often up to 76.9 µM), inactives show at the highest dose activation, actives largely listed as activators; shares compounds with D2 ag-2; DiscoveRx PathHunter D2 beta-arrestin, luminescence, 90 min; response scale: percent relative to full dopamine signal; 2,300 compounds, 5.9% hits; note: potency is the fitted concentration of half-maximal effect; % of control where 0% means no effect; nearly all actives have a fitted effect of over 70% in size
An asterisk follows results filed as active; ? = inconclusive; nt = not tested or not shown; ! = repeats disagree. Compounds with a hit are over-represented: about 2.4% of the library has one in this group of screens. Unless noted, calls come from the whole dose curve; as a rule, active = well fitted activation curve with a large enough effect; inconclusive = small, poorly fitted or top-dose-only effect; inactive = flat fitted curve, though single readings scatter.

SMILES	D2 antagonist	D2 ag-1	D2 PAM-1	D2 ag-2	D2 PAM-2	D3 arrestin ag	D2 ag-3
Fc1ccccc1CNCCc1c[nH]c2ccccc12	25.7	-0.6	-18.9	16.1	-21.0	-23.1%	0.0%
O=C(COc1cc(Cl)ccc1Cl)Nc1ccc(Cl)cc1C(=O)c1ccccc1	nt	nt	nt	0.3	-3.6	nt	nt
CCNC(=O)NC(=O)C(C)OC(=O)c1c(C)nn(Cc2ccccc2Cl)c1Cl (stereo not given)	5.3	0.5	-9.7	-1.2	-5.0	nt	nt
C[C@H]1CC[C@@]2(C)[C@@H](CC[C@@H]3[C@@H]2CC[C@]2(C)[C@@H](O)CC[C@@H]32)C1	69.1*	-0.6	-9.9	-1.1	-14.5	4.0%	-2.0%
OC(COCc1ccc(Cl)cc1)CN1CC=C(c2ccccc2)CC1 (stereo not given)	84.7*	83.0*	70.9*!	-0.2	16.8	50.1µM*	44.7µM*
CCc1ccc(-n2nc(C)c3c2NC(=O)CSC3c2ccc(C(=O)OC)cc2)cc1 (stereo not given)	nt	nt	nt	-1.3	-2.0	nt	nt
CCOc1ccc2nc(NC(=O)c3cccn(Cc4ccccc4)c3=O)sc2c1	nt	nt	nt	0.9	3.1	nt	nt
O=C1NC(=S)N(c2ccc(Br)cc2)C(=O)/C1=C/N1CCN(C(=O)c2ccco2)CC1	11.4	-3.9	-39.0	27.5	-10.1	-4.5%	-2.2%
Cc1cccc(CN2CC=C(c3noc(CCC(=O)Nc4ccc(C)c(F)c4)n3)CC2)c1	nt	nt	nt	0.6	-7.3	nt	nt
CC(C)C[C@H]1C(=O)N2CCCC2[C@]2(O)O[C@](NC(=O)[C@@H]3C=C4c5cccc6[nH]cc(c56)CC4N(C)C3)(C(C)C)C(=O)N12 (stereo not given in full)	78.1*	122.2*	54.3*	73.1*	-27.5	?	0.282µM*
CC(CCc1ccccc1)NCCC#N (stereo not given)	16.1	10.1	5.6	76.7*	-26.4	?	23.5%
COc1ccc(NC(=O)CN2CC=C(c3ccccc3)CC2)cc1S(=O)(=O)N1CCOCC1	-4.2	8.0	-16.7	54.4*	-28.2	?	1.9%
C1=C(c2ccccc2)CCNC1	42.9*	-1.7	-8.8	40.0*	-29.5	-8.8%	0.8%
CC(C)CC(C)N (stereo not given)	6.4	4.2	-11.6	0.5	-10.6	-4.1%	-3.0%
CC(C)C[C@H]1C(=O)N2CCC[C@H]2[C@]2(O)O[C@](NC(=O)[C@@H]3C=C4c5cccc6[nH]c(Br)c(c56)CC4N(C)C3)(C(C)C)C(=O)N12 (stereo not given in full)	94.1*	55.3*	?	79.9*	-27.4	?	0.282µM*
COc1cccc(O)c1CN1CCCC(C(=O)c2sccc2C)C1 (stereo not given)	7.7	-3.8	-31.7	0.4	-17.7	nt	nt
COc1ccccc1N1CCN(Cc2ccc3c(c2)OCO3)CC1	nt	6.8	-12.3	nt	nt	nt	nt
Fc1ccc(CNCCc2c[nH]c3ccccc23)cc1	-17.0	3.9	-22.5	1.5	-15.4	nt	nt
Clc1ccccc1CN1CCN(c2cccc3[nH]ccc23)CC1	nt	5.0	-6.1	nt	nt	-8.2%	1.5%
CCCCc1ccc2[nH]cc(CCN)c2c1	14.2	14.8	-13.1	43.7*	-19.9	-3.2%	?
OC(CNCCc1c[nH]c2ccccc12)c1ccccc1 (stereo not given)	54.0*	-4.1	-13.7	12.4	-0.6	-3.5%	5.3%
Cc1nnc(NC(=O)c2cccn(Cc3ccccc3F)c2=O)s1	nt	nt	nt	1.7	2.5	nt	nt
NCCc1c[nH]c2ccccc12	-13.9	-7.2	-60.0	-0.1	-6.3	nt	nt
CSCCC(c1nnnn1Cc1ccccc1)N1CCC(n2c(=O)[nH]c3ccccc32)CC1 (stereo not given)	nt	-0.6	?	nt	nt	nt	nt
Cc1cccc(-n2c(/C=C\c3cccc(Br)c3)nc3ccccc3c2=O)c1	nt	nt	nt	-0.3	18.8	nt	nt
SMILES	D2 antagonist	D2 ag-1	D2 PAM-1	D2 ag-2	D2 PAM-2	D3 arrestin ag	D2 ag-3
Nc1c(C(=O)Nc2ccc(OC(F)(F)F)cc2)sc2nc3c(cc12)N1CCC3CC1	nt	nt	nt	0.4	-3.3	nt	nt
CC(C)[C@@]1(NC(=O)[C@@H]2C[C@@H]3c4cccc5[nH]cc(c45)C[C@H]3N(C)C2)O[C@@]2(O)[C@@H]3CCCN3C(=O)[C@H](Cc3ccccc3)N2C1=O	101.0*	-7.9	-0.4	90.9*	-32.1	7.2%	?
Clc1ccccc1CN1CCN(c2ccccc2)CC1	68.2*	?	6.8	67.8*	-26.1	0.5%	?
O=C(COc1ccc(Br)cc1)Nc1ccc(Cl)cc1C(=O)c1ccccc1	nt	nt	nt	-0.6	4.0	nt	nt
COc1c2c(cc3c1OCO3)CCN(C)C2	74.8*	-4.6	6.6	68.5*	-13.1	?	?
NC(=O)c1ccc(OCCC(O)N2CC=C(c3ccc(F)cc3)CC2)cc1 (stereo not given)	64.6*	-1.0	-25.7	34.9*	-11.6	?	?
Cc1[nH]c2c(Cl)cccc2c1CCN	40.6*	5.2	-32.2	23.7	-32.4	2.9%	8.2%
COC(=O)C1=C(c2ccc(-c3ccccc3)c(F)c2)C[C@@H]2CC[C@H]1N2C(=O)NCC1CC1	-15.9	1.6	-85.0	0.6	-10.3	nt	nt
Cc1nnc(NC(=O)c2cccn(Cc3ccc(Cl)cc3)c2=O)s1	nt	nt	nt	1.2	-4.1	nt	nt
Cc1ccsc1C(=O)C1CCCN(Cc2ccn[nH]2)C1 (stereo not given)	12.1	-2.1	-28.1	0.1	5.3	nt	nt
O=c1[nH]c2ccccc2c(=O)n1-c1ccc(Cl)c(Cl)c1	nt	nt	nt	-0.1	-4.6	nt	nt
COc1ccc(CNCCc2c[nH]c3ccccc23)c(OC)c1C	33.1*	-2.3	-11.9	7.3	-15.5	-5.9%	5.1%
O=C(Nc1ccon1)c1cccn(Cc2cccc([N+](=O)[O-])c2)c1=O	nt	nt	nt	0.4	20.5	nt	nt
Cc1[nH]c2ccccc2c1CN1CCCCC1	nt	-2.0	-20.7	nt	nt	nt	nt

Screening data (PubChem)
